Screens: PubChem, National Center for Advancing Translational Sciences (NCATS)
Hits are enriched below; roughly 11% of the tested compounds scored in any of these assays.
AmpC inh detg = AmpC beta-lactamase inhibition with detergent present | hit rate 0.041% among 370,000 | AmpC hydrolysis of nitrocefin, absorbance 480 nm, 0.01% Triton | Potency, µM (titrated, usually from 114 µM), most hits filed as inhibitors | AID 485294; note: nearly all actives have a fitted effect of over 25% in size
Target sequence (P00811 whole entry, looked up): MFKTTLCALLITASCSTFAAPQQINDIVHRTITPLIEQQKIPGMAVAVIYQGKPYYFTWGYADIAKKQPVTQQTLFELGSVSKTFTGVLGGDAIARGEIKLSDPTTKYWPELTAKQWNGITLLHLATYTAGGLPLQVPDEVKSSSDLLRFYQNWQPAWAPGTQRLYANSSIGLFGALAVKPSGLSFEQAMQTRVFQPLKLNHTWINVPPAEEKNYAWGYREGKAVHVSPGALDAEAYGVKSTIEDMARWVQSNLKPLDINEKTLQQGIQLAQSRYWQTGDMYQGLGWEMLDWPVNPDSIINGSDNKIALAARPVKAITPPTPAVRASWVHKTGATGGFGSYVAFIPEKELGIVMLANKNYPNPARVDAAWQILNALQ
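AmpC (5.3 nM in the dispensed reagent) in 20 mM phosphate pH 7.0 with 0.01% (detergent screen) or 0.0001% Triton X-100 was preincubated with compounds for 15 min at room temperature. Nitrocefin was then added from an 800 uM solution, and hydrolysis was followed at 480 nm.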
AmpC inh no detg = blocks E. coli AmpC beta-lactamase in detergent-free assay | AmpC nitrocefin hydrolysis, absorbance 480 nm, 0.0001% Triton | Potency, µM (top dose mostly 57.1 µM), hits mostly inhibitors | hit rate 0.52% among 330,000; note: nearly all actives have a fitted effect of over 20% in size
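AmpC (5.3 nM in the dispensed reagent) in 20 mM phosphate pH 7.0 with 0.01% (detergent screen) or 0.0001% Triton X-100 was preincubated with compounds for 15 min at room temperature. Nitrocefin was then added from an 800 uM solution, and hydrolysis was followed at 480 nm.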
AMA1-RON2 inh = disrupts binding of P. falciparum AMA1 to RON2; AlphaScreen AMA1-biotinylated RON2 peptide binding; Potency, µM (highest dose often 58.2 µM), usual class: inhibitors; hit rate 0.2% among 360,000; note: nearly all actives have a fitted effect of over 45% in size
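AMA1 (3D7) with his tag at 25 nM final met compounds first, then biotinylated RON2 peptide at 25 nM; detection used donor plus acceptor beads, 10 µg/mL apiece, read by AlphaScreen after 30 min at room temperature.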
HCV inh = inhibitors of hepatitis C virus infection; Huh7.5.1 HCVcc-Cre infection, luciferase reporter, 44 h; Potency, µM (series often up to 41.8 µM), hits mostly inhibitors; hit rate 3.4% among 340,000; AID 651820
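Cells (1,000/well) were plated 4 h before compound, then infected with HCVcc-Cre virus (~0.5 moi). After 44 h further culture, infection was read as luciferase luminescence following a 15 min substrate incubation at room temperature.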
Pf growth 96h = P. falciparum growth inhibition at 96 hours; Potency, µM (top dose mostly 28.7 µM), hits mostly inhibitors; hit rate 6.9% among 320,000; P. falciparum luciferase reporter growth, 96 h; AID 504834
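Compounds incubated with erythrocytes infected by luciferase-expressing P. falciparum (2% hematocrit, 0.05% parasitemia final) for 96 hours, 37 C in 5% CO2. Growth inhibition scored as decreased luciferase luminescence.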
Pf growth 48h = P. falciparum growth inhibition at 48 hours (one generation); P. falciparum luciferase growth in erythrocytes, 48 h; Potency, µM (series often up to 28.7 µM), usual class: inhibitors; hit rate 5.9% among 310,000; AID 504832
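Growth was read as firefly luciferase luminescence after a 48 h, 37 C, 5% CO2 exposure of compounds to reporter-bearing P. falciparum cultures (0.1% parasitemia, 2% hematocrit final) in Albumax-supplemented RPMI 1640.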
Numbers stand for hits; - = inactive; ? = inconclusive; . = no result given; [ ] = another dose, or the depositor's remark. Calls come from the whole dose curve; as a rule, active = well fitted curve in the direction sought with a large enough effect; inconclusive = small, poorly fitted or top-dose-only effect, or another doubt; inactive = no such curve, though single readings can be large; an effect the other way counts as inactive or inconclusive.

SMILES	AmpC inh detg	AmpC inh no detg	AMA1-RON2 inh	HCV inh	Pf growth 96h	Pf growth 48h
O=C(CN1CCN(c2ccccc2)CC1)Nc1ccccc1Sc1ccccc1	-	-	-	?	9.28µM	?
CCc1ccc(NC2=CC(=O)C(=O)c3ccccc32)cc1	-	-	-	?	0.074µM	0.083µM
COc1ccc(C[C@@H]2OC3(C=CC(=O)C=C3)O[C@H]2Cc2ccc(OC)cc2)cc1	.	.	-	4µM	.	.
CS(=O)(=O)c1nc(S(=O)(=O)c2ccc(Cl)cc2)c(N2CCC3(CC2)OCCO3)s1	-	-	-	?	2.94µM	-
CN(CCO)c1cc(Sc2nc3ccccc3s2)c2nonc2c1[N+](=O)[O-]	-	-	-	11µM	-	-
Cc1ccc(C(=O)Nc2ccc(S(=O)(=O)N3CCCC3)cc2)o1	-	-	-	-	-	-
O=C(CCCn1c(=O)c2sccc2n(Cc2ccc(Cl)cc2)c1=O)NCc1ccc2c(c1)OCO2	-	.	.	.	.	.
O=C(COc1cccc(C(F)(F)F)c1)NCC(c1ccco1)N1CCCCC1 (stereo unspecified)	?	-	-	-	?	15µM
COc1ccc(-n2nnc(-c3nsc(NC(=O)c4cccs4)n3)c2C)cc1OC	-	.	.	.	.	.
O=C(NC1CCCCC1)c1nn2c(C(F)(F)F)cc(-c3ccco3)nc2c1Br	-	-	-	-	-	-
c1ccc2c(c1)-c1cccc3c1c-2cc1ccccc13	-	-	.	-	-	-
COc1ccccc1-n1cnc2cc(NS(=O)(=O)c3ccc(Br)cc3)ccc21	-	-	-	?	5.2µM	.
O=C(CN1C(=O)NC(Cc2ccccc2)C1=O)Nc1ccc(OC(F)F)cc1 (stereo unspecified)	-	-	-	-	13µM	-
COc1ccc(C)cc1NC(=O)Nc1cccc(OCc2cc(=O)n3ccc(C)cc3n2)c1	-	.	.	.	.	.
O/N=C(/CN(O)/C=C1/C=CC=N1)c1cccs1	-	-	-	-	15µM	-
CCC(CO)Nc1nc2ccc(Cl)cc2c2ccccc12 (stereo unspecified)	-	-	-	4µM	?	-
COc1ccc(/C=C/C(=O)Nc2ccc(S(=O)(=O)N3CCOCC3)cc2)c(OC)c1	-	-	-	10µM	9.3µM	9.3µM
CCCCNC(=O)C(CC)Sc1nnc(-c2ccc(OC)c(OC)c2)c(-c2ccc(OC)c(OC)c2)n1 (stereo unspecified)	-	.	.	.	.	.
NC(=O)CSc1nnc(COc2cccc3ccccc23)o1	?	-	-	-	12µM	-
COc1ccc(N(CC(=O)NCCSC2CCCCC2)S(=O)(=O)c2ccccc2)cc1OC	-	-	-	?	?	13µM
CC(C)(C)c1ccccc1NC(=S)NC1CCCCC1	?	-	-	?	9.3µM	?
CCCn1nc(NC(=O)c2cccs2)c2cc3ccccc3nc21	-	-	-	11.2µM	?	?
OCCN1CCN(CCCc2c3c(cc4c2CCC4)CCC3)CC1	?	-	-	-	12µM	12µM
COc1ccc(N2CCN(C(=O)c3cccnc3SCc3cccc(Br)c3)CC2)cc1	-	-	31.6µM	?	-	?
CC(=O)Nc1ccc(Cc2ccncc2)cc1	-	-	-	-	-	-
SMILES	AmpC inh detg	AmpC inh no detg	AMA1-RON2 inh	HCV inh	Pf growth 96h	Pf growth 48h
CCN(CC)CC#CCC(O)(c1ccccc1)c1ccc(Br)cc1 (stereo unspecified)	-	-	-	10µM	-	?
CC(=O)N1N=C(c2c(O)n(C)c(=O)n(C)c2=O)CC1c1ccccc1 (stereo unspecified)	-	-	-	-	2.6µM	3.7µM
COc1ccc(NS(=O)(=O)c2cccc(C(=O)NNC(=O)c3cccn3C)c2)cc1	?	-	-	-	-	-
O=C(COc1coc(CN2CCN(c3ccccc3)CC2)cc1=O)NC1CCCC1	-	-	-	-	?	?
Cc1ccc2c(c1)c(=O)c(C(=O)c1ccc3c(c1)OCO3)cn2Cc1cccc(F)c1	-	.	.	.	.	.
CCN(Cc1ccccc1)C(=O)c1ccc(N(C)S(=O)(=O)c2ccc(C)cc2)cc1	-	-	-	-	?	15µM
COc1ccccc1OC(=O)CCc1nc2ccccc2s1	-	-	-	?	-	10µM
Cc1cc(C)nc(NS(=O)(=O)c2ccc(NC(=O)c3cccs3)cc2)n1	-	-	-	-	-	-
COc1cc(CC(=O)Nc2cccc(SC)c2)cc(OC)c1OC	-	-	-	14.1µM	?	-
COc1ccccc1-c1ocnc1C(=O)Nc1ccc(N2CCOCC2)cc1N1CCOCC1	-	-	-	-	-	?
CCOc1cc2[nH]c(=O)n(CCC(=O)N3CCN(c4ccccc4OC)CC3)c(=O)c2cc1OCC	-	-	-	-	12µM	?
COc1cc2nc(CN3CCN(S(=O)(=O)c4ccccc4C(F)(F)F)CC3)[nH]c(=O)c2cc1OC	.	-	-	-	.	.
CCOCCCn1c(SCC(=O)Nc2ccc(C)cc2)nc2ccccc2c1=O	-	.	.	.	.	.
O=C(N/N=C/c1ccncc1)c1ccc(COc2cccc3cccnc23)cc1	-	-	-	-	?	8.3µM
O=S(=O)(c1cccs1)N1CCN(Cc2nc3ccccc3s2)CC1	-	-	-	?	?	?
COc1cc2c(cc1OC)C(COc1ccc(C(C)C)cc1)N(C(=O)COc1ccccc1)CC2 (stereo unspecified)	-	.	.	.	.	.
CCN(CC)S(=O)(=O)c1cc(OC)ccc1N=Nc1ccc(O)c2ncccc12	-	-	-	5µM	-	?
O=C1OCC2=C1C(c1cccc(Cl)c1)CC(=O)N2c1ccc(C(F)(F)F)cc1 (stereo unspecified)	-	.	.	.	.	.
Cc1cccc(OCC(=O)NCC2(N3CCN(C)CC3)CCCCC2)c1	-	.	.	.	.	.
CCCNC(=O)c1ccc(S(=O)(=O)c2ccc(OC)cc2)c([N+](=O)[O-])c1	-	-	-	?	-	12µM
O=C(NC1CC1)c1ccc2c(c1)N(Cc1ccc(Cl)cc1)CCS2	?	-	-	22µM	?	?
COc1ccc(NC(=O)Nc2ccccc2SC)cc1OC	-	-	-	?	?	-
Fc1ccc(C2=NNC(=NCc3ccccc3)SC2)cc1F	-	17.8µM	-	-	?	?
COc1ccc(CCNC(=O)c2ccc(Cl)c(S(=O)(=O)N(C)c3ccccc3)c2)cc1	-	-	-	3.5µM	10µM	?
CCOC(=O)c1cc(-c2ccc(Cl)cc2)nc2c1c(C)nn2CCC#N	-	-	-	?	?	?
CCOC(=O)C1CCN(C(=O)Nc2ccc3nc(-c4ccco4)c(-c4ccco4)nc3c2)CC1	-	?	?	?	?	10µM
